# Experimental data published in PubChem BioAssay (NCI).
# Several values for one entry are separate records, joined by “and”; a condition that tells them apart may be missing. Equal values may be shown once. About 83,000 compounds went through this panel and 20% of them were active in at least one assay; those are over-represented in the sample as a whole.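 Interpretation: 100, growth as untreated; towards 0, rising growth inhibition; 0, no net growth; 0 to -100, cell death. Compounds scoring below 10 were considered active.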 Activity calls are given as the source filed them.
# System: MDA-MB-468 breast
# Assay: NCI-60 one-dose screen, 48 h (100 = growth as untreated, 0 = no growth, -100 = all killed)
# Conditions: 10 µM unless noted
row,Compound,growth
1,CCCCCCCCCCCCCCCCCCOc1cccc(CCOP(=O)(O)OCC[N+](C)(C)C)c1,94.2% (inactive)
2,CCN(CC)CCOc1ccc(Nc2ncc3cc(-c4ccc(O)cc4)c(=O)n(C)c3n2)cc1,44.8% (inactive)
3,N#Cc1c(-c2cccc(F)c2)cc(-c2ccc(Br)s2)[nH]c1=O,82.1% (inactive)
4,Nc1ccc(Nc2nccc(-c3ccc4ccccc4c3)n2)cc1,-10.6% (active)
5,O=C1/C(=C/c2ccc(F)c(F)c2)CN(C(=O)C(Cl)Cl)C/C1=C\c1ccc(F)c(F)c1,-58.2% (active)
6,FC(F)(F)c1[nH]ncc1-c1nc2ccc3[nH]ncc3c2c2c1CCCC2,19.7% (inactive)
7,CCCCCCCOc1c(OC)cc(C2CC(=O)Nc3c2c(C)nn3-c2nc3ccccc3[nH]2)cc1OC (stereo not given),-4.43% (active)
8,CC1OC(n2c3ccccc3c3c4c(c5c6ccccc6[nH]c5c32)C(=O)N(CCN2CCOCC2)C4=O)CC(O)C1O (stereo not given),-10.8% (active)
9,COc1ccc(Cn2c(Br)c3c(c2-c2cc(OC)c(OC)c(OC)c2)CCc2sc(NC(=O)c4ccc(OC)cc4)nc2-3)cc1,98.8% (inactive)
10,Nc1cc(C(=O)NC[C@H]2CN(c3ccc(N4CCC(C(=O)O)CC4)cc3)C(=O)O2)ccc1Cl,99.4% (inactive)
11,O=C(Nc1nc(-c2ccc(Cl)cc2)cs1)c1cc(O)c(O)c(O)c1,55.8% (inactive)
12,COc1cccc(/C=C/C(=O)c2c(C)nc3ccccc3c2/C=C/c2ccc(C)cc2)c1OC,58.3% (inactive)
13,Cn1c(=O)c2[nH]c(=S)n(Cc3ccccc3)c2n(C)c1=O,115% (inactive)
14,c1cc(CNC23CC4CC(CC(C4)C2)C3)cc(C[N+](Cc2cccc(CNC34CC5CC(CC(C5)C3)C4)c2)(Cc2cccc(CNC34CC5CC(CC(C5)C3)C4)c2)Cc2cccc(CNC34CC5CC(CC(C5)C3)C4)c2)c1 (stereo not given),-47.1% [42 µM] (active)
15,CN(C)[C@@H]1C(=O)C(C(N)=O)=C(O)[C@@]2(O)C(=O)C3=C(O)c4c(O)cc(CN5CCc6ccccc6C5)c(Cl)c4C[C@H]3C[C@@H]12,-46.8% (active)
16,CC1(C)OCC2OC3(C(=O)O)OC(C)(C)OC3C2O1 (stereo not given),98.5% (inactive)
17,CCN1/C(=C/C(C)=C/c2sc3ccc4ccccc4c3[n+]2CC)Sc2ccc3ccccc3c21,-87.4% (active)
18,Cc1nc(Nc2ncc(C(=O)Nc3c(C)cccc3Cl)s2)cc(N2CCN(CCO)CC2)n1,-4.35% (active) and -2.22% (active)
19,Clc1ccc2[nH]cc(-c3nn4cc(-c5cccnc5)nc4s3)c2c1,98.1% (inactive)
20,c1ccc2cc(Cn3cc(CSc4nc5ccccc5s4)nn3)ccc2c1,106% (inactive)

row,Compound,growth
1,O=C(c1ccccc1)N(C(=S)NCCc1ccc(Cl)cc1)c1ccccc1,30.3% (inactive)
2,O=C(Nc1ccc2ncnc(Nc3ccc(Oc4cccc(F)c4)c(Cl)c3)c2c1)c1ccc(CNCCO)cc1,-46% (active)
3,Cc1ccc(NC(=O)Nc2cccnc2)cc1NC(=O)Nc1cccnc1,71% (inactive)
4,CCN(CC)CC(=O)Nc1c(C)ccc(N)c1C,95.8% (inactive)
5,CC(Br)C(OC(=O)c1ccccc1Cl)c1cc2c(cc1Br)OCO2 (stereo not given),66.4% (inactive)
6,Cc1cccc(C[C@H](NC(=O)Nc2ccc(Cl)cc2F)C(=O)N[C@@H]2C(=O)N3C[C@H](O)C[C@H]3C(=O)N3CCCC[C@H]3C(=O)N[C@@H](C)C(=O)N3C[C@H](C)C[C@H]3C(=O)O[C@H]2C)c1,-7.94% (active)
7,CN(C)CC1(C)Cc2ccsc2C1O (stereo not given),104% (inactive) and 109% (inactive)
8,Clc1ccc(/C=C/c2ccc3ccccc3n2)cc1,-11.4% (active) and 73.5% (inactive) and 80.5% (inactive)
9,C[C@@H]1C(=O)N(C[C@@H](Cc2ccccc2)NC(=O)OCc2ccccc2)[C@]1(Cc1ccccc1)C(=O)OCc1ccccc1,26.1% (inactive)
10,COc1ccc(NC(=S)/N=c2\oc3c(OC)cccc3cc2-c2cc3ccccc3[nH]2)cc1,82.1% (inactive)
11,COc1cccc(-c2nc3sccn3c2-c2ccnc(NCCCNS(=O)(=O)c3cccc(Cl)c3)c2)c1,24.6% (inactive)
12,COc1ccc(-c2csc(NC(=O)CO[N+](=O)[O-])n2)cc1,113% (inactive)
13,O=C1/C=C/[C@@H](O)[C@@H]2C[C@@H](O)C[C@H]2/C=C/CCC[C@H](CCc2ccc(C(F)(F)F)cc2)O1,-20.3% (active)
14,O=C(O)c1ccc(-n2cc(/C=N/Nc3ccc(F)cc3)c(-c3cc4ccccc4oc3=O)n2)cc1,119% (inactive)
15,CN(C)c1ccc(/C=C2/C=C(c3ccccc3)OC2=O)cc1,-8.42% (active)
16,COc1cc2cc3c(=O)n4c(cc5cc(OC)ncc54)c(=O)n3c2cn1,102% (inactive)
17,N#CCCCCCCCCCCC#N,112% (inactive)
18,CCCCNCC(O)c1cc2c(Cl)cc(Cl)cc2c2cc(C(F)(F)F)ccc12 (stereo not given),-86.2% (active)
19,CS(=O)(=O)Nc1ccc(OCc2nnc(-c3ccc(Cl)cc3)o2)c(F)c1,86.8% (inactive)
20,CCCCCCn1c(=N)n(CC(O)COc2cccc(C)c2)c2ccccc21 (stereo not given),-68.7% (active)
